Source: PubChem BioAssay AID618 (Sanford-Burnham Center for Chemical Genomics, 2007)
Screen size: about 87,000 compounds; about 540 (0.62%) were called active. No rule for the calls is given here. The list comes from a sample in which actives are over-represented; it also holds similar structures and randomly drawn compounds. Measured potencies and affinities stand elsewhere.

Experiment: inhibitors of MT1-MMP promoter transcription, cell-based, luciferase reporter, luminescence (AID 618);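 also: actives suppress MT1-MMP promoter-driven transcription so potencies describe inhibitors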
Conditions: MT1-MMP promoter luciferase reporter cells

outcome, active:
Cc1cc(NCCCn2ccnc2)n2ncc(-c3ccccc3)c2n1
COCCOC(=O)c1[nH]c2c(c1C)C(=O)CC(c1ccco1)C2 (stereo not given)
O=C(NCC(c1cccs1)N1CCOCC1)c1ccc(Cl)s1 (stereo not given)
CCOC(=O)c1c(C)sc2c1N(C(=O)CCl)c1cc(Cl)ccc1S2
O=C(COc1ccc(Cl)cc1Cl)Nc1ccccn1
CCc1ccc2oc(-c3cc(N=Cc4cccc(OC)c4O)ccc3O)nc2c1
OCCN1CCN(CCCN2c3ccccc3Sc3ccc(C(F)(F)F)cc32)CC1
O=C(c1ccc(F)cc1)C(CN1CCOCC1)c1ccccc1 (stereo not given)
CCCOC(=O)c1[nH]c2c(c1C)C(=O)CC(c1cccs1)C2 (stereo not given)
CCC1=Nc2cc(C(=O)NCCCOC)ccc2Sc2ccccc21

outcome, inactive:
CC(=O)Nc1cccc(Oc2ccc(-c3noc(C)n3)cc2)c1
COc1ccccc1NC(=O)CC1C(=O)NCCN1C(=O)Nc1ccc(Cl)c(Cl)c1 (stereo not given)
Cn1cccc1C(=O)NC(=O)COC(=O)CC12CC3CC(CC(C3)C1)C2
Cc1c(NC(=O)c2ccc(=O)oc2)c(=O)n(-c2ccccc2)n1C
CCCCc1ccc(Nc2nc(CCC)cc(=O)[nH]2)cc1
CC1CN(Cc2nc3c(c(=O)[nH]c(=O)n3C)n2CC(N)=O)CC(C)O1 (stereo not given)
CCOC(=O)c1sc(Nc2ccccc2)nc1C
O=C(CSc1ncnc2ccccc12)N1CCN(c2ccccc2)CC1
COc1ccc(OC)c(-n2c(-c3ccccc3)n[nH]c2=S)c1
N#Cc1nc(-c2ccc(OCc3ccc(Cl)cc3)cc2)oc1N1CCC(C(N)=O)CC1
CCCCn1nnc(NC(=O)c2ccc(-c3ccccc3)cc2)n1
COc1ccc(-c2cn3cc(C)ccc3n2)cc1OC
Cc1nc(NC(=O)c2cc3c(s2)CCCCC3)sc1C(=O)N(C)C
Brc1ccc(NC2=Nc3ccccc3CC2)cc1
COc1cc(C2C(C#N)=C(N)Oc3cc(O)ccc32)cc2c1OCO2 (stereo not given)
COc1ccc(C(=O)Nc2c(F)c(F)c(F)c(F)c2F)c(OC)c1
COc1cccc(C=Nc2ccc3c(c2)OCCO3)c1O
Cc1ccc(-c2nnn(CCC(=O)NC(C)(C)C)n2)cc1
COCCN(CC(=O)NCc1ccccc1)C(=O)CCC(=O)Nc1nccs1
CCCSc1nnc(Sc2nnnn2-c2ccccc2)s1
Cc1cc(N)n(-c2nc(-c3cccnc3)nc3ccccc23)n1
COC(=O)c1ccc(S(=O)(=O)c2ccccc2)c(N)c1
Cc1ccc(Nc2cc(C)nn2-c2nc(C)cc(C)n2)cc1
COc1cccc(CSc2nc3sc(C)c(C)c3c(=O)n2Cc2ccco2)c1
N#CC1=C(N)SC(N)=C(C#N)C1C1CC=CCC1 (stereo not given)
Cc1cccc2cc(CN(Cc3cccs3)C3(c4nnnn4C4CCCC4)CCCC3)c(=O)[nH]c12
CN(C)c1ccc(N/C=C/C(=O)C(C)(C)C)cc1
O=c1ccc2ccc(OCc3nnc(-c4ccccc4Br)o3)cc2o1
Nc1nonc1/C(=N/O)N1CCN(CCO)CC1
CCOC(=O)CSC1=C(C#N)C(c2ccccc2OC)CC(=O)N1 (stereo not given)
O=C1CCCC/C1=C/Nc1ccc2c(c1)OCO2
CC1CC(C)CN(C(=O)CSc2nnc(-c3ccc(Cl)cc3)o2)C1 (stereo not given)
CCSc1n[nH]c2nc3c(c(=O)n12)C1(CCCC1)Cc1ccccc1-3
CC(=O)n1nc(-c2ccccc2)nc1NCc1ccc(F)cc1
Cc1ccc(S(=O)(=O)NCc2cccnc2)s1
CCOc1ccccc1OCC(=O)OCC(=O)Nc1ncc(Cl)cc1Cl
CCc1cc(=O)oc2cc(OCC(=O)N3CCc4ccccc43)ccc12
COc1ccc2nc(NC(=O)c3ccoc3C)sc2c1
COc1ccc(-c2nnc(SCC(=O)N3c4ccccc4Sc4ccccc43)o2)cc1
O=C(NCCCN1CCOCC1)c1ccccc1
COc1ccc(-c2cn3c(C)c(C(=O)N4CCc5ccccc5C4)sc3n2)cc1
O=C(CCC(=O)c1ccc(F)cc1)Nc1cccnc1
CC1CN/C(=C\C(=O)c2ccccc2)C(=O)N1 (stereo not given)
COc1ccc(CNc2ccccc2SC)cc1OC
COc1ccc(CN2CC(C(=O)NCc3ccc4c(c3)OCO4)CC2=O)cc1 (stereo not given)
COc1ccc(Cl)cc1NS(=O)(=O)c1ccc(S(=O)(=O)N2CCCC2)cc1
COc1ccc(C2CC(=O)n3c(nc4ccccc43)S2)cc1OC (stereo not given)
c1ccc(-n2ncc3c(N4CCN(c5ccccn5)CC4)nc(N4CCCCC4)nc32)cc1
O=C(Cn1nc(-c2ccc(Cl)cc2)c2ccccc2c1=O)NCC1CCCO1 (stereo not given)
CC(C)OC(=O)CSc1nnc(-c2cccnc2)n1Cc1ccccc1
CCOC(=O)Cc1csc(NC(=O)c2cc3c(s2)CCCC3)n1
COCCNC(=O)Nc1ccc2nc(C)sc2c1
O=C(Cc1ccccc1)Nc1nc2ccccc2[nH]1
CCOc1cccc(CNn2cnnc2)c1OCc1ccccc1
COc1ccc(C(=O)c2ccccc2)c(O)c1
O=C(O)c1c2c(nc3ccc(F)cc13)CCC2
Cc1ccccc1C1CC(c2ccc(F)cc2)Nc2nc(N)nn21 (stereo not given)
CCCCCn1c(=O)[nH]c2cc(C(=O)O)ccc2c1=O
c1ccc(Nc2ccccc2Nc2ccccn2)nc1
Cc1nn(C)c(C)c1S(=O)(=O)N1CCC(C(=O)NCC2COc3ccccc3O2)CC1 (stereo not given)
CCCOc1ccccc1C1CC(=O)NC2=C1C(=O)CCC2 (stereo not given)
Cc1nn(C)c(C)c1CN(C)C(=O)c1cc2n(n1)C(C(F)(F)F)CC(c1cccs1)N2 (stereo not given)
CC(=O)Nc1ccc(SCC(=O)c2cc(C)n(C)c2C)cc1
COc1ccc(C2C(=O)c3ccccc3C2=O)c(OC)c1
CNC(=O)C1CCCN1S(=O)(=O)c1ccc(OC)cc1 (stereo not given)
Cc1ccc(NC(=O)c2ccc(S(=O)(=O)N3CCCC3)cc2)cc1
O=C(Nc1cc(C(F)(F)F)ccc1N1CCCCC1)c1ccco1
CN(C)c1ccc(C(=O)c2ccccc2)cc1
CCCS(=O)(=O)C(=C1NCCO1)S(=O)(=O)CCC
CN(C(=O)c1ccno1)c1nnc(-c2cnccn2)s1
Cc1c(C(N)=O)sc2nc(-c3ccccc3)cn12
CC(=O)NC(C1C(=O)CC(C)(C)CC1=O)(C(F)(F)F)C(F)(F)F
COCCCN1C(=O)C(=O)/C(=C(/O)c2ccc(OC(C)C)cc2)C1c1cccnc1 (stereo not given)
CCCOC(=O)c1[nH]c2c(c1C)C(=O)CC(c1ccc(OC)c(OC)c1)C2 (stereo not given)
Cn1c(-n2c(-c3ccco3)nc3ccccc3c2=O)nc2ccccc21
CCn1c(=O)cc(SCC(=O)Nc2ccccc2N2CCN(C)CC2)c2ccccc21
Nc1nc(-c2ccccc2)cs1
COc1ccc2c(CSc3nc4nc(C)cc(C)n4n3)cc(=O)oc2c1
O=C(/C=C/NNC(=O)c1ccccc1)c1ccccc1
O=C(Nc1ccc2c(c1)OCO2)N1CCN(S(=O)(=O)c2ccc(Cl)cc2)CC1
Cc1cccc(-n2ncc(C#N)c2N)c1
CCC1CCCCN1C(=O)Cn1c(C(=O)OC)cc2ccsc21 (stereo not given)
CCOC(=O)C1=C(C)N(Cc2ccccc2)C(=O)NC1c1ccc(OC)cc1 (stereo not given)
Fc1ccc(-c2nnc(-c3ccc(Cl)cc3)o2)cc1
O=C(CC(=O)Nc1ccccn1)Nc1ccccn1
Cc1ccc(-c2nn3c(C)nnc3s2)cc1NC(=O)C(C)C
Nc1ccc(Br)c2c1C(=O)c1ccccc1C2=O
CCOC(=O)N1CCC(NC(=O)C2CCN(S(=O)(=O)N3CCC(C)CC3)CC2)CC1
O=C(CSc1nnc(Cc2cccs2)n1Cc1ccco1)Nc1ccc(Cl)cc1Cl
CCOC(=O)c1cnc(-c2cccc(OC)c2)[nH]c1=O
CCCCN(CCCNC(=O)C1CCN(S(=O)(=O)N2CCOCC2)CC1)Cc1ccccc1
CCOc1ccc(-c2nc(-c3ccncc3)no2)cc1OCC
c1ccc2oc(-c3ccc4nc[nH]c4c3)nc2c1
C=CCNC(=O)c1ccc2nccnc2c1
NS(=O)(=O)c1ccc(NS(=O)(=O)c2cccs2)cc1
CC(C)CCOC(=O)C1C(c2ccccc2)C(C(=O)O)C1c1ccccc1 (stereo not given)
COc1cc(Nc2cc(C)nc3ncnn23)cc(OC)c1OC
Cc1ccc(NC2=NC(c3ccc(O)cc3)n3c(nc(C)cc3=O)N2)cc1 (stereo not given)
Cc1cc(C)n(-c2ccc(C(=O)Nc3nc4ccccc4s3)cc2)n1
Cc1ccc(S(=O)(=O)N(C)Cc2ccc(-c3nnc4n3CCC4)cc2)cc1
Cc1ccc(NC(=O)CC(O)(C(F)(F)F)C(F)(F)F)cc1
COC(=O)c1ccc(OC)c(CSc2nnc(-c3ccc(C(C)(C)C)cc3)o2)c1
CCCN(CCC)S(=O)(=O)c1cccc(C(=O)Nc2ccc3c(c2)OCO3)c1
c1ccc(Cn2nnc3c(N4CCOCC4)ncnc32)cc1
Cc1cc(C(=O)CN2C(=O)C3CC=CCC3C2=O)c(C)n1-c1ccccc1 (stereo not given)
